The results in this text go back to PubChem BioAssay (EPA / NIEHS).

Calls of active or inactive are those of the source. How the source made its calls: active means hit-call score of the fitted dose curve at least 0.9, where 1 is the maximum; inactive means score below 0.9.

The experiment can be described thus: Tanguay_ZF_120hpf_AXIS: Oregon State University Tanguay Lab 120 Hour Post-fertilization zebrafish Assay for Axial Malformation (AID 2284398). As to the method: Tanguay_ZF_120hpf is a whole embryo, multiplexed endpoint assay using zebrafish larvae exposed for 120 hours post fertilization on a 96-well plate.Tanguay_ZF_120hpf_AXIS is one of one assay component(s) measured or calculated from the Tanguay_ZF_120hpf assay. It is designed to make measurements of zebrafish development as detected with brightfield microscopy of developing zebrafish embryos.Data from the assay component Tanguay_ZF_120hpf_AXIS was analyzed into 1 assay endpoints. This assay endpoint, Tanguay_ZF_120hpf_AXIS, was analyzed in the positive analysis fitting direction relative to DMSO as the negative control and baseline of activity. Using a type of morphology reporter, gain-of-signal activity can be used to understand changes in developmentals as they relate to the whole embryo. To generalize the intended target to other relatable targets, this assay endpoint is annotated to the zebrafish development intended target family, where the subfamily is body axis morphogenesis.
Zebrafish husbandry: Tropical 5D wild-type adult zebrafish were housed in at an approximate density of 1000 per 100 gallon tank at the Sinnhuber Aquatic Research Laboratory, Oregon State University, Corvallis, OR. Each tank was kept at standard laboratory conditions of 28C on a 14-h light/10-h dark photoperiod in fish water consisting of reverse osmosis water supplemented with a commercially available salt (Instant Ocean). Spawning funnels were placed into the tanks the night prior, and embryos were collected and staged. To increase bioavailability, the chorion was enzymatically removed using pronase (63.6mg/ml, >/= 3.5U/mg, Sigma-Aldrich: P5147) at 4 hours post fertilization (hpf) using a custom automated dechorionator.Chemical exposures: Six hpf dechorionated embryos were placed 1 embryo per well in a 96-well plate prefilled with 90 ul of EM using automated embryo placement systems (AEPS). Ten microliters of each row of dilution plate 2 was added to 2 exposure plates. The final DMSO concentration used was 0.64% (vol/vol). Thirty-two embryos were also exposed to 5uM trimethyltin chloride (positive control). Plates were sealed to prevent evaporation and foil covered to reduce light exposure and kept in a 28C incubator. Embryos were statically exposed until 120 hpf. At 24 hpf, embryos were assessed for photomotor response using a custom photomotor response analysis tool (PRAT) and for developmental toxicity endpoints (MO24: mortality at 24 hpf, DP: developmental progression, SM: spontaneous movement, and NC: notochord distortion). At 120 hpf, locomotor activity was measured using Viewpoint Zebralab and assessed for 13 endpoints. Zebrafish acquisition and analysis program (ZAAP), a custom program designed to inventory, acquire, and manage zebrafish data, was used to collect developmental endpoints as either present or absent (i.e., binary responses were recorded). If mortality occurred for an embryo (at either 24 or 120 hpf), the non-mortality endpoints were not measured.
On to `FC1CC(F)(F)C(F)(F)C1(F)F` (stereo not given), for which the molecule was called inactive.

With `C=CC(F)(F)C(F)(F)C(F)(F)C(F)(F)C(F)(F)C(F)(F)C(F)(F)C(F)(F)C=C`, the outcome was inactive.

On to `OCCCC(F)(F)C(F)(F)C(F)(F)F`, for which the call was inactive.

On to `O=C(O)C(F)(F)C(F)(F)C(F)(F)F`, for which the molecule was called inactive.

In the case of `O=C(O)C(F)(F)C(F)(F)C(F)F`, the call was inactive.

Take `FC(F)(F)C(F)(F)C(F)(F)C(F)(F)CCI`: the molecule was classed as inactive.

For `FC(F)(F)C(F)(F)C(F)(F)C(F)(F)C(F)(F)C(F)(F)CC1CO1` (stereo not given), the molecule was classed as inactive.

For the molecule `O=C(O)C(F)(OC(F)(F)C(F)(OC(F)(F)C(F)(F)C(F)(F)F)C(F)(F)F)C(F)(F)F` (stereo not given), the molecule was called inactive.

Consider `COC(=O)CCC(F)(F)C(F)(F)C(F)(F)C(F)(F)F`, for which the outcome was inactive.

`O=P(O)(O)OCCC(F)(F)C(F)(F)C(F)(F)C(F)(F)C(F)(F)C(F)(F)F`: the call was inactive.

As for `FC(F)(F)C(F)(F)CNCC(F)(F)C(F)(F)F`, the molecule was called inactive.

Take `OCC(F)(F)C(F)(F)C(F)(F)C(F)(F)C(F)(F)C(F)(F)F`: the result was inactive.

Consider `NC(=O)C(F)(F)C(F)(F)C(F)(F)C(F)(F)F`, for which the molecule was called inactive.

As to `O=C(CC(=O)C(F)(F)C(F)(F)F)C(F)(F)F`, the call was inactive.

For `O=C(O)C(F)(OC(F)(F)C(F)(OC(F)(F)C(F)(OC(F)(F)C(F)(F)C(F)(F)F)C(F)(F)F)C(F)(F)F)C(F)(F)F` (stereo not given), the molecule was classed as inactive.

Turning to `O=C(O)C(F)(F)C(F)(F)C(F)(F)C(F)(F)C(F)(F)C(F)(F)C(F)(F)C(F)(F)C(F)(F)C(F)(F)C(F)(F)C(F)(F)F`, the result was inactive.

As for `C=C(C)C(=O)OCC(F)(F)C(F)(F)C(F)(F)F`, the molecule was classed as inactive.

With `C=CC(F)(F)C(F)(F)C(F)(F)C(F)(F)C(F)(F)C(F)(F)C(F)(F)C(F)(F)F`, the molecule was classed as inactive.

One may read the AC50 as the concentration giving half of the maximal activity seen. For the molecule `O=S(=O)(O)C(F)(F)C(F)(F)C(F)(F)C(F)(F)C(F)(F)C(F)(F)C(F)(F)F`, the AC50 is 49.5 µM (active).

`O=C(O)C(F)(F)C(F)(F)F`: the result was inactive.

Take `N=C(N)C(F)(F)C(F)(F)C(F)(F)C(F)(F)C(F)(F)C(F)(F)C(F)(F)F`: the outcome was inactive.

In the case of `FC(F)(F)C(F)(F)C(F)(F)N(C(F)(F)C(F)(F)C(F)(F)F)C(F)(F)C(F)(F)C(F)(F)F`, the molecule was classed as inactive.

For the molecule `CCCCCCCCC(F)(F)C(F)(F)C(F)(F)C(F)(F)C(F)(F)C(F)(F)F`, the molecule was called inactive.

Regarding `O=C(O)C(F)(F)C(F)(F)C(F)(F)C(F)(F)C(F)(F)C(F)(F)C(F)(F)C(F)(F)Cl`, the concentration at half-maximal activity (AC50) is 37.2 µM (active).

For the molecule `O=C(O)C(F)(F)C(F)(F)C(F)(F)C(F)(F)F`, the result was inactive.

As for `O=C(O)C=C(C(F)(F)F)C(F)(F)F`, the molecule was called inactive.

`FC(F)(F)C(F)(F)C(F)(F)C(F)(F)C(F)(F)C(F)(F)C(F)(F)I`: the call was inactive.

With `C=CC(=O)OCC(F)(F)C(F)(F)C(F)(F)C(F)(F)C(F)(F)C(F)(F)C(F)(F)F`, the molecule was classed as inactive.

On to `OCC(F)(F)C(F)(F)C(F)(F)F`, for which the molecule was classed as inactive.

As for `FC(F)(F)C(F)(F)C(F)(F)C(F)(F)C(F)(F)C(F)(F)C(F)(F)Br`, the molecule was called inactive.

As to `O=C(O)C(F)(F)C(F)(F)OC(F)(F)F`, the molecule was called inactive.

As to `O=C(O)C(F)(F)C(F)(F)C(F)(F)C(F)(F)C(F)(F)C(F)(F)C(F)(F)C(F)(F)C(F)(F)C(F)(F)C(F)(F)C(F)(F)C(F)(F)F`, the result was inactive.

Consider `CC(C)(C)C(=O)CC(=O)C(F)(F)C(F)(F)C(F)(F)F`, for which the molecule was called inactive.

As for `C=C(C)C(=O)OCC(F)(F)C(F)(F)C(F)(F)C(F)(F)C(F)(F)C(F)(F)C(F)(F)F`, the outcome was inactive.

For the molecule `O=S(=O)(OCCOC(F)(F)F)C(F)(F)F`, the outcome was inactive.

With `FC(F)(F)C(F)(F)C(F)(F)C(F)(F)C(F)(F)C(F)(F)C(F)(F)C(F)(F)CCS`, the outcome was inactive.

As to `FC(F)(F)C(F)(F)C(F)(F)C(F)(F)C(F)(F)CCI`, the result was inactive.

Regarding `O=C(O)C(F)(F)C(F)(F)C(F)(F)C(F)(F)C(F)(F)C(F)(F)C(F)(F)C(F)(F)C(F)(F)C(F)F`, the outcome was inactive.

Consider `FC(F)(F)C(F)(F)C(F)(F)C(F)(F)C(F)(F)C(F)(F)C(F)(F)C(F)(F)F`, for which the molecule was classed as inactive.

Take `OCC(F)(F)C(F)(F)C(F)(F)C(F)(F)C(F)(F)C(F)F`: the call was inactive.
